Laboratory results from PubChem BioAssay (NCI).
Compounds without any hit were thinned out: in the full panel of roughly 79,000, 15% have a hit. Calls of active or inactive are those of the source. Cut-off read from the data, not from the text of the source: active = growth inhibition above about 70%; inactive = the rest.

Columns and labels:
[1] = NCI Yeast Anticancer Drug Screen. Data for the wt1 strain (AID 149);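 note: 0% = growth of vehicle-treated wt1 cultures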; settings: S. cerevisiae wt1 strain (SPY 50644) growth inhibition, stronger effect = higher value
Method in brief: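 Vehicle-normalised growth inhibition; strain wt1; compound exposure.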

[2] = NCI Yeast Anticancer Drug Screen. Data for the rad50EPP+ strain (AID 151);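 note: 0% = growth of vehicle-treated control cultures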; settings: S. cerevisiae rad50 mutant strain, stronger effect = higher value
Method in brief: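 One strain with a rad50 alteration (rad50EPP+) was compound-treated, its growth then compared to that of vehicle controls.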

[3] = NCI Yeast Anticancer Drug Screen. Data for the mgt1 strain (AID 153); settings: S. cerevisiae mgt1 mutant growth inhibition, stronger effect = higher value
Method in brief: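 After exposure of the mgt1 yeast mutant to compound, growth was measured and reported as inhibition compared with vehicle controls.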

[4] = NCI Yeast Anticancer Drug Screen. Data for the rad50 strain (AID 155);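 note: 0% = growth of vehicle-only cultures of the same strain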; settings: S. cerevisiae rad50 strain growth inhibition, stronger effect = higher value
Method in brief: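 A DNA repair-deficient yeast mutant serves as the test organism; compound-induced growth inhibition is calculated against vehicle-treated cells.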

[5] = NCI Yeast Anticancer Drug Screen. Data for the mec2-1 strain (AID 157); settings: S. cerevisiae mec2-1 strain, stronger effect = higher value
Method in brief: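 Test agents were screened against the mec2-1 yeast strain, with defined DNA repair or cell cycle alteration. Growth was scored as inhibition against vehicle-only controls.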

[6] = NCI Yeast Anticancer Drug Screen. Data for the rad14 strain (AID 159);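 note: 0% = growth of vehicle-treated control cultures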; settings: S. cerevisiae rad14 strain growth inhibition, stronger effect = higher value
Method in brief: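 Vehicle-treated cultures served as the baseline for growth inhibition of a DNA repair-mutant yeast strain exposed to each compound.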

[7] = NCI Yeast Anticancer Drug Screen. Data for the sgs1 mgt1 strain (AID 161);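 note: 0% = growth of cultures given vehicle only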; settings: S. cerevisiae sgs1 mgt1 strain, stronger effect = higher value
Method in brief: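 Read-out: growth inhibition vs vehicle controls. Cells: mutant yeast strain deficient in DNA damage repair.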

[8] = NCI Yeast Anticancer Drug Screen. Data for the CLN2oe strain (AID 163);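 note: 0% = growth of vehicle-only control cultures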; settings: S. cerevisiae CLN2oe strain, stronger effect = higher value
Method in brief: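 Here, growth inhibition in a cell-cycle-altered yeast strain after compound exposure was quantified against vehicle control growth.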

[9] = NCI Yeast Anticancer Drug Screen. Data for the cln2 rad14 strain (AID 165);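 note: 0% = growth equal to vehicle treated cultures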; settings: S. cerevisiae cln2 rad14 strain, at 50.0 µM, stronger effect = higher value
Method in brief: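 Growth of compound-exposed yeast (cln2 rad14 genotype) measured and expressed as inhibition relative to vehicle.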

[10] = NCI Yeast Anticancer Drug Screen. Data for the bub3 strain (AID 167); settings: S. cerevisiae bub3 mutant strain, stronger effect = higher value
Method in brief: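 Inhibition values come from growth of compound-treated mutant yeast normalised to vehicle-treated controls.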

[11] = NCI Yeast Anticancer Drug Screen. Data for the mlh1 strain (AID 171);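 note: 0% = growth of vehicle-treated control cultures of the same strain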; settings: S. cerevisiae mlh1 strain growth inhibition, stronger effect = higher value
Method in brief: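 Here the genetically defined yeast mutant is grown with each compound, and the extent to which its growth falls below that of vehicle-exposed cells is reported.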

[12] = NCI Yeast Anticancer Drug Screen. Data for the sgs1 strain (AID 173);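 note: 0% = growth of vehicle-only control cultures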; settings: S. cerevisiae sgs1 mutant, stronger effect = higher value
Method in brief: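 Relative growth inhibition, referenced to vehicle, was determined in a yeast strain with a defined alteration affecting DNA damage repair or cell cycle control after compound exposure.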

[13] = NCI Yeast Anticancer Drug Screen. Data for the mlh1 rad18 strain (AID 175); settings: S. cerevisiae mlh1 rad18 strain growth inhibition, stronger effect = higher value
Method in brief: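 In this whole-cell yeast screen, a strain with altered DNA damage repair is challenged with compound, and its growth is measured against matched vehicle-treated controls.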

[14] = NCI Yeast Anticancer Drug Screen. Data for the rad18 strain (AID 177); settings: S. cerevisiae rad18 mutant growth inhibition, stronger effect = higher value
Method in brief: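 Screen uses a yeast strain with a defined lesion in DNA damage repair; compound effect is read as loss of growth compared to untreated vehicle cultures.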

[15] = NCI Yeast Anticancer Drug Screen. Data for the wt2 strain (AID 169);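 note: 0% = growth of vehicle-treated yeast cultures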; settings: S. cerevisiae wt2 strain growth inhibition, stronger effect = higher value
Method in brief: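 Genetically defined yeast strains from a DNA-repair/cell-cycle panel were used. Compound-exposed yeast growth was measured, and the inhibition was calculated relative to vehicle treatment.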

[16] = at 5.0 µM (retest, dose inferred, filed as 0.5)
[17] = at 50.0 µM (retest, dose inferred, filed as 5.0)

Measured: growth inhibition

CC[C@]1(O)C[C@H]2CN(CCc3c([nH]c4ccccc34)[C@@](C(=O)OC)(c3cc4c(cc3OC)N(C)[C@H]3[C@@](O)(C(=O)OC)[C@H](OC(C)=O)[C@]5(CC)C=CCN6CC[C@]43[C@@H]65)C2)C1
inactive: [1]; at 1.2 µM 1% | [1]; at 3.7 µM -1% | [1]; at 11.0 µM -2% | [1]; at 33.0 µM -1% | [1]; at 100.0 µM -19% | [2]; at 1.2 µM -2% | [2]; at 3.7 µM -3% | [2]; at 11.0 µM -2% | [2]; at 33.0 µM -1% | [2]; at 100.0 µM -6% | [3]; at 1.2 µM -2% | [3]; at 3.7 µM -3% | [3]; at 11.0 µM -1% | [3]; at 33.0 µM -2% | [3]; at 100.0 µM -6% | [4]; at 1.2 µM -2% | [4]; at 3.7 µM -3% | [4]; at 11.0 µM 2% | [4]; at 33.0 µM -4% | [4]; at 50.0 µM -4.25% | [4]; at 100.0 µM -5% | [5]; at 1.2 µM -2% | [5]; at 3.7 µM 0% | [5]; at 11.0 µM -2% | [5]; at 33.0 µM 1% | [5]; at 50.0 µM -3.3% | [5]; at 100.0 µM -7% | [6]; at 1.2 µM -2% | [6]; at 3.7 µM -4% | [6]; at 11.0 µM 0% | [6]; at 33.0 µM -2% | [6]; at 100.0 µM -3% | [7]; at 50.0 µM 1.35% | [8]; at 1.2 µM -2% | [8]; at 3.7 µM 3% | [8]; at 11.0 µM 1% | [8]; at 33.0 µM -11% | [8]; at 100.0 µM -6% | [9] 24.4% | [10]; at 1.2 µM 1% | [10]; at 3.7 µM 1% | [10]; at 11.0 µM -1% | [10]; at 33.0 µM -7% | [10]; at 50.0 µM 14.3% | [10]; at 100.0 µM -7% | [11]; at 1.2 µM 0% | [11]; at 3.7 µM -1% | [11]; at 11.0 µM -1% | [11]; at 33.0 µM -1% | [11]; at 100.0 µM -4% | [12]; at 1.2 µM 0% | [12]; at 3.7 µM -2% | [12]; at 11.0 µM 1% | [12]; at 33.0 µM 1% | [12]; at 100.0 µM -3% | [13]; at 50.0 µM 30.6% | [14]; at 1.2 µM -2% | [14]; at 3.7 µM -3% | [14]; at 11.0 µM -5% | [14]; at 33.0 µM -6% | [14]; at 100.0 µM -7%

Cc1[nH]nc(C(F)(F)F)c1N=NN(C)C
active: [1]; at 33.0 µM 99% | [1]; at 100.0 µM 99% | [2]; at 11.0 µM 73% | [2]; at 33.0 µM 96% | [2]; at 100.0 µM 98% | [4]; [16] 91% | [4]; at 11.0 µM 87% | [4]; at 33.0 µM 99% | [4]; [17] 97% | [4]; at 50.0 µM 99.3% | [4]; at 100.0 µM 98% | [5]; [16] 96% | [5]; at 33.0 µM 99% | [5]; [17] 99% | [5]; at 50.0 µM 99.7% | [5]; at 100.0 µM 98% | [6]; at 33.0 µM 99% | [6]; at 100.0 µM 99% | [7]; [16] 78% | [7]; [17] 98% | [8]; at 33.0 µM 99% | [8]; at 100.0 µM 99% | [10]; at 33.0 µM 98% | [10]; [17] 98% | [10]; at 50.0 µM 99.5% | [10]; at 100.0 µM 98% | [15]; at 33.0 µM 99% | [15]; at 100.0 µM 99% | [12]; at 11.0 µM 75% | [12]; at 33.0 µM 99% | [12]; at 100.0 µM 99% | [13]; [17] 98% | [13]; at 50.0 µM 91.1%
inactive: [1]; at 1.2 µM -4% | [1]; at 3.7 µM 37% | [1]; at 11.0 µM 46% | [2]; at 1.2 µM 3% | [2]; at 3.7 µM 35% | [4]; at 1.2 µM 10% | [4]; at 3.7 µM 51% | [5]; at 1.2 µM 2% | [5]; at 3.7 µM 32% | [5]; at 11.0 µM 61% | [6]; at 1.2 µM 2% | [6]; at 3.7 µM 10% | [6]; at 11.0 µM 54% | [7]; at 50.0 µM 45% | [8]; at 1.2 µM -1% | [8]; at 3.7 µM 8% | [8]; at 11.0 µM 51% | [10]; at 1.2 µM -10% | [10]; at 3.7 µM -8% | [10]; [16] 30% | [10]; at 11.0 µM 45% | [15]; at 1.2 µM -1% | [15]; at 3.7 µM 49% | [15]; at 11.0 µM 51% | [12]; at 1.2 µM 12% | [12]; at 3.7 µM 48% | [13]; [16] 25%
